Results reported in PubChem BioAssay AID1159580 (chemical genetic matrix, 2015).
The campaign covered roughly 5,500 compounds. About 2,000 (36%) were called active. Roughly 18% stayed inconclusive and do not appear here. Rule as the data show it: active = normalized growth mostly below about 0.91 (no sharp cut-off); inconclusive = no clear call, values can overlap the other calls; inactive = mostly above about 0.92. The list shows a part of the results.

Test: chemical genetic growth profiling, strain panel (AID 1159580);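 also: tested at 20 µM; growth read once vehicle control cultures reached saturation at 30 °C; 1 = growth at the plate median or of vehicle wells; lower values mean less growth of the strain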
Conditions: S. cerevisiae deletion strains, growth OD
[1] = locus YMR307W, strain GAS1, hits give low values

Measured: normalized growth

O=C(O)c1cc(O)c2c(c1)C(=O)c1cc(O)cc(O)c1C2=O
inactive: locus YBR021W, strain FUR4, hits give low values 0.97 | locus YBR229C, strain ROT2, hits give low values 0.92 | locus YCL029C, strain bik1, hits give low values 0.932 | locus YDL035C, strain GPR1, hits give low values 0.908 | locus YDL074C, strain BRE1, hits give low values 0.933 | locus YDL101C, strain DUN1, hits give low values 0.931 | locus YDL192W, strain arf1, hits give low values 0.926 | locus YDR101C, strain arx1, hits give low values 0.948 | locus YDR150W, strain NUM1, hits give low values 0.939 | locus YDR162C, strain NBP2, hits give low values 0.873 | locus YDR318W, strain mcm21, hits give low values 0.93 | locus YDR388W, hits give low values 0.938 | locus YEL061C, strain CIN8, hits give low values 0.934 | locus YER155C, strain BEM2, hits give low values 0.968 | locus YER167W, strain BCK2, hits give low values 0.939 | locus YGL078C, strain dbp3, hits give low values 0.954 | locus YGL086W, strain mad1, hits give low values 0.971 | locus YGL248W, strain PDE1, hits give low values 0.956 | locus YGR135W, strain pre9, hits give low values 0.923 | locus YGR252W, strain gcn5, hits give low values 0.816 | locus YHR079C, strain IRE1 (second series), hits give low values 0.949 | locus YHR094C, strain hxt1, hits give low values 0.938 | locus YHR129C, strain ARP1, hits give low values 0.957 | locus YHR200W, strain rpn10, hits give low values 0.939 | locus YIL066C, strain RNR3, hits give low values 0.923 | locus YIL073C, strain SPO22, hits give low values 0.914 | locus YIR030C, strain dcg1, hits give low values 0.939 | locus YJL095W, strain BCK1, hits give low values 0.945 | locus YJL134W, strain LCB3, hits give low values 0.95 | locus YJL187C, strain SWE1 (second series), hits give low values 0.952 | locus YJR043C, strain POL32, hits give low values 0.864 | locus YKL009W, strain mrt4, hits give low values 0.967 | locus YKL190W, strain CNB1, hits give low values 0.95 | locus YLR039C, strain RIC1, hits give low values 0.879 | locus YLR058C, strain SHM2, hits give low values 0.91 | locus YLR102C, strain apc9, hits give low values 0.945 | locus YLR262C, strain YPT6, hits give low values 0.814 | locus YLR268W, strain sec22, hits give low values 0.938 | locus YLR330W, strain CHS5, hits give low values 0.926 | locus YLR342W, strain FKS1 (second series), hits give low values 0.921 | locus YLR371W, strain rom2, hits give low values 0.945 | locus YML016C, strain PPZ1, hits give low values 0.944 | locus YMR078C, strain ctf18, hits give low values 0.939 | locus YMR223W, strain ubp8, hits give low values 0.92 | [1] 0.872 | locus YNL067W, strain RPL9B, hits give low values 0.977 | locus YNL153C, strain GIM3, hits give low values 0.955 | locus YNL233W, strain BNI4, hits give low values 0.95 | locus YNL271C, strain bni1, hits give low values 0.93 | locus YNL307C, strain MCK1, hits give low values 0.931 | locus YNL322C, strain KRE1, hits give low values 0.94 | locus YNR052C, strain pop2, hits give low values 0.977 | locus YOL006C, strain TOP1, hits give low values 1.02 | locus YOL012C, strain htz1 0.738 | locus YOL147C, strain pex11, hits give low values 0.939 | locus YOR061W, strain CKA2, hits give low values 0.916 | locus YOR069W, strain VPS5, hits give low values 0.957 | locus YOR136W, strain idh2, hits give low values 0.929 | locus YOR184W, strain ser1, hits give low values 0.893 | locus YOR316C, strain cot1, hits give low values 0.94 | locus YPL241C, strain CIN2, hits give low values 0.943 | locus YPR119W, strain clb2, hits give low values 0.951 | locus YPR141C, strain kar3, hits give low values 0.916 | locus YPR163C, strain tif3, hits give low values 0.938 | strain wtn01, hits give low values 0.948
active: locus YDL185W, strain tfp1, hits give low values 0.842 | locus YDR502C, strain sam2, hits give low values 0.903 | locus YER110C, hits give low values 0.881 | locus YHR030C, strain SLT2, hits give low values 0.913 | locus YIL125W, strain kgd1, hits give low values 0.915 | locus YJL168C, strain set2, hits give low values 0.912 | locus YKL068W, hits give low values 0.913 | locus YKL085W, strain MDH1 (second series), hits give low values 0.888 | locus YKL085W, strain MDH1, hits give low values 0.888 | locus YKR001C, strain vps1, hits give low values 0.838 | locus YLR418C, strain cdc73, hits give low values 0.766 | locus YML032C, strain rad52, hits give low values 0.899 | locus YML124C, strain tub3, hits give low values 0.93 | locus YNL250W, strain rad50, hits give low values 0.863 | locus YNL298W, strain CLA4, hits give low values 0.894 | locus YOR144C, strain elg1, hits give low values 0.91 | locus YPR167C, strain met16, hits give low values 0.91

O=C(O)c1cc(=O)cc(C(=O)O)[nH]1
inactive: locus YAL040C, strain CLN3, hits give low values 1.02 | locus YCL061C, strain MRC1 (second series), hits give low values 1.01 | locus YER002W, strain NOP16, hits give low values 1.04 | locus YMR263W, strain SAP30, hits give low values 0.998 | [1] 1.01 | locus YNL175C, strain NOP13, hits give low values 0.999 | locus YNL197C, strain WHI3, hits give low values 1.03 | locus YNL224C, strain SQS1, hits give low values 1.01 | locus YOR083W, strain WHI5 (second series), hits give low values 1.02 | locus YPL055C, strain LGE1, hits give low values 1.01
